Compounds with a hit are over-represented: about 3.1% of the library has one in this group of screens.
PAFAH2 inh: PAFAH2 (human) inhibition; Q99487; inhibition, % at 3.39 µM; recombinant PAFAH2, FP-rhodamine activity probe, fluorescence polarization; 340,000 tested, 0.99% active; AID 492956;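 active = inhibition above the mean over all tested compounds plus 3 SD, cut at about 30% in these data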;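 also: inhibitors block probe labeling of enzyme so polarization drops; 0% = enzyme with DMSO and 100% = wells lacking PAFAH2 protein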
eLon inh: inhibitors of E. coli Lon protease; purified E. coli Lon protease, fluorescence polarization; inhibition, % at 7.94 µM; 360,000 tested, 0.42% active; AID 602123; in the data active = inhibition above about 13%, passing the limit was not always enough;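 also: 0% = enzyme with probe and DMSO and 100% = no enzyme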
Target sequence (P0A9M0 whole entry, looked up): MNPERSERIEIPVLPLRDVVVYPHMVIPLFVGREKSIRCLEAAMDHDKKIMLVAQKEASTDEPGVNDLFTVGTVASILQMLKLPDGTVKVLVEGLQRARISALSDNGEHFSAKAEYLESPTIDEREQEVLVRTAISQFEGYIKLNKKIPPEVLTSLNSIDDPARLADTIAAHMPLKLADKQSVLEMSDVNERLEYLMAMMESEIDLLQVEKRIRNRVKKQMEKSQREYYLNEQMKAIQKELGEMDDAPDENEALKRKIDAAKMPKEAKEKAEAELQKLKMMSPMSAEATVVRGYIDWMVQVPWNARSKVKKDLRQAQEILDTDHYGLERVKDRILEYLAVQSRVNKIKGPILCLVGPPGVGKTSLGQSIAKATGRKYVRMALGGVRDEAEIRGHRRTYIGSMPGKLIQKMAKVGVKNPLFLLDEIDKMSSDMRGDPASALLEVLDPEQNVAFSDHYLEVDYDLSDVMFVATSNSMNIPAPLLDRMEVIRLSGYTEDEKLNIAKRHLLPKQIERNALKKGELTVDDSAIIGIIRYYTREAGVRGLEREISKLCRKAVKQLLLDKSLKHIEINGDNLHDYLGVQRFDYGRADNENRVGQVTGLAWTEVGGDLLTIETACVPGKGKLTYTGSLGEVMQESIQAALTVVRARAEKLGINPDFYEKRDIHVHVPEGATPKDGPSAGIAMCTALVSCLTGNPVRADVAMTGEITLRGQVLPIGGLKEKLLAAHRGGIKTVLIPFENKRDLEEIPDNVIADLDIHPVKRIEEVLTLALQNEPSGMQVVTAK
pPAFAH FP inh: pPAFAH (human) enzyme inhibition; inhibition, % at 3.39 µM; recombinant pPAFAH, FP-rhodamine probe fluorescence polarization; 330,000 tested, 1.5% active; Q13093;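 active = inhibition above the mean inhibition across the screen plus 3 SD, cut at about 25% in these data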;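 also: inhibitors block binding of the rhodamine activity-based probe so polarization drops; 0% = enzyme with DMSO and 100% = wells lacking pPAFAH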
PAFAH1B2 inh: PAFAH1B2 (human) inhibition | P68402 | recombinant PAFAH1B2, FP-rhodamine activity probe, fluorescence polarization | inhibition, % at 3.39 µM | 340,000 tested, 1.2% active;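 active = inhibition above the mean of all tested compounds plus 3 SD, cut at about 24% in these data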;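 also: 0% = enzyme with DMSO and 100% = wells lacking PAFAH1B2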
Rin1-Abl PPI inh: blocks binding of human Rin1 to Abl; TR-FRET Rin1/Abl binding, biochemical; inhibition, % at 7.35 µM; 360,000 tested, 0.4% active; AID 588664; in the data active = inhibition above about 5%, passing the limit was not always enough
PAFAH1B3 inh: PAFAH1B3 (human) inhibition; recombinant PAFAH1B3, FP-rhodamine probe, fluorescence polarization; 340,000 tested, 0.28% active; inhibition, % at 3.39 µM;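 active = inhibition above the screen-wide average of all tested compounds plus 3 SD, cut at about 25% in these data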;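 also: 0% = enzyme with DMSO only and 100% = wells lacking PAFAH1B3 protein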
PAFAH2 FP conf: confirmation of human PAFAH2 inhibitors; inhibition, % at 3.39 µM; shares compounds with PAFAH2 inh; recombinant PAFAH2, FP-rhodamine activity probe, fluorescence polarization; 2,300 tested, 65% active; AID 493030;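 active = mean inhibition over three repeats above a set limit taken from the earlier primary screen, cut at about 30% in these data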;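 also: inhibitor blocks binding of rhodamine activity probe so polarization falls; 0% = enzyme with DMSO and 100% = wells lacking PAFAH2 protein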
* hit, by the source's call; x = no result given.

SMILES	PAFAH2 inh	eLon inh	pPAFAH FP inh	PAFAH1B2 inh	Rin1-Abl PPI inh	PAFAH1B3 inh	PAFAH2 FP conf
CSc1nc(C)cc(OCNC(=O)c2cccs2)n1	54*	-1	5	1	-3	10	51*
O=C(COC(=O)C1CC2C=CC1C2)Nc1ccc([N+](=O)[O-])cc1 (configuration not stated)	57*	14	20	10	1	2	54*
CN(C)S(=O)(=O)c1cccc(C(=O)OCC(=O)Nc2ccccc2OC(F)F)c1	33*	6	11	5	-1	4	25
COCCN(CC1CCCN(C2Cc3ccccc3C2)C1)C(=O)CSC (configuration not stated)	37*	0	-2	2	2	1	23
CCCCC(=O)NC1(C(F)(F)F)NC(=O)N(C)C1=O (configuration not stated)	-4	2	3	9	-1	5	x
CNc1ncnc2c1ncn2[C@H]1CN(Cc2ccc(Cl)cc2)C[C@@H](CO)O1	x	-6	x	x	-1	x	x
C(=N\Nc1nc(N2CCCCC2)nc(N2CCCCC2)n1)/c1c[nH]c2ccccc12	-2	-2	10	2	1	6	x
O=C(CCc1ccccc1)Nc1ccccc1C(=O)NCc1ccco1	30*	-5	5	2	-2	5	30*
CCOc1cc(C2NC(=O)CCC2[N+](=O)[O-])cc(Br)c1OC (configuration not stated)	1	-2	6	3	1	2	x
CC(=O)Nc1ccc(/C=N/OCC(=O)Nc2ccc(C)cc2)cc1	3	-5	2	-4	-3	0	x
Cc1c(Br)c(=O)oc2c(Br)c(O)ccc12	4	-18	1	2	-6	7	x
Cc1ccc(S(=O)(=O)N2CCCCC2)cc1NC(=O)COC(=O)c1c(F)cccc1F	38*	-11	6	-3	3	7	23
Oc1oc(-c2ccccc2)nc1C=NCc1ccncc1	52*	10	15	1	-4	8	37*
CCOc1ccccc1-c1nc(-c2cc3ccc(C)cc3[nH]c2=O)no1	52*	4	-1	-3	-2	0	32*
O=C(COC(=O)c1cccc(N2C(=O)c3ccccc3C2=O)c1)Nc1ccccc1	70*	-1	15	5	1	7	71*
COc1cccc(C(=O)N2CCCc3ccccc32)c1OC	x	-2	x	x	-4	x	x
Cc1ccc(OCC(=O)NN=C2C3CC4CC(C3)CC2C4)cc1	2	-9	5	4	1	3	x
COc1cccc(CNC(=O)Cn2cc([N+](=O)[O-])cn2)c1	-3	-2	5	4	2	2	x
CN(C)S(=O)(=O)n1cnc([C@@H]2[C@H]3C(=O)OC[C@@H]3C[C@@]23N=CN(Cc2ccccc2)C3=O)c1	40*	-1	2	7	4	8	34*
CCN(CC)S(=O)(=O)c1ccc(O)c(C(=O)OCC(=O)NC23CC4CC(CC(C4)C2)C3)c1	77*	-3	5	14	3	2	68*
O=C(c1ccccc1NS(=O)(=O)c1ccccc1)N1CCCCCC1	-6	-9	-1	4	-1	19	x
C=C1CCN([C@@H](C)C(=O)OCc2cccc(C)c2)S(=O)(=O)c2ccccc21	10	-10	-1	1	2	4	x
COc1ccc2oc(C(=O)OCC(=O)NC3CCCC3)c(C)c2c1	53*	-13	8	-2	3	2	40*
O=C(COC(=O)c1cc(Cl)ccc1[N+](=O)[O-])NCc1ccc(Cl)cc1Cl	30*	6	1	9	-1	5	25
COc1cccc(/C=C/C(=O)OCC(=O)NC(=O)NC2CCCC2)c1	20	4	0	5	2	8	x
SMILES	PAFAH2 inh	eLon inh	pPAFAH FP inh	PAFAH1B2 inh	Rin1-Abl PPI inh	PAFAH1B3 inh	PAFAH2 FP conf
Cc1c(Cl)cccc1NC(=O)COC(=O)C12CC3CC(CC(O)(C3)C1)C2	43*	0	-2	-1	5	4	16
Nc1ccc(-c2nc3c(ccc4ccccc43)[nH]2)cc1	11	1	17	1	-4	16	x
CCOC(=O)N1CCN(c2cccc(C)c2C)CC1	-4	-7	3	-2	1	4	x
COc1ccc(NC(=O)CSc2nnc3ccc(-c4cccnc4)nn23)cc1OC	0	1	6	3	-1	0	x
OC1CCCN(Cc2ccc3ccc4cccc5ccc2c3c45)C1 (configuration not stated)	5	1	-1	-2	-8	2	x
c1ccc(C2[C@H]3CN(CC4CCCCC4)[C@H](c4ccccc4)C34CC2(c2cccnc2)C4)cc1 (some centres not stated)	56*	-9	4	2	5	17	-2
O=C(N/N=C/c1cccnc1)c1ccccc1	-1	-9	4	10	2	10	x
CSc1ncccc1C(=O)OCC(=O)Nc1ccc(N2CCOCC2)cc1	0	-4	2	3	2	7	x
CCOC(=O)N1CCN(C(c2ccnc3ccccc23)c2nnnn2-c2ccc3c(c2)OCCO3)CC1 (configuration not stated)	x	-10	x	x	x	x	x
CN1CCC[C@H]1CCNc1ccc2c(=O)c3ccccc3n(C)c2c1	-7	-4	x	3	-11	3	x
Cc1ccc(C(=O)Oc2oc(-c3ccco3)nc2C=Nc2ccc(Cl)cc2)cc1	41*	-1	10	-1	2	-3	21
COCCc1ccc(OC2(C)CCN(Cc3cccn3-c3nccs3)C2)cc1 (configuration not stated)	x	9	x	x	-1	x	x
Cc1ccccc1N(C(=O)c1snc(C(N)=O)c1N)C(C(=O)NCc1ccccc1)c1ccc(O)cc1 (configuration not stated)	-25	0	-1	-1	0	-5	x
Cc1cccc(C)c1NC(=O)COC(=O)c1ccc2[nH]c3c(c2c1)CCCC3	70*	-3	12	-2	-2	3	62*
CC1CCCC(NC(=O)COC(=O)/C=C/c2ccc([N+](=O)[O-])cc2)C1C (configuration not stated)	62*	-1	11	5	2	9	20
O=C(COC(=O)C1=COCCO1)NC1CCCCC1	57*	-12	2	3	-1	2	55*
O=C(O)c1ccccc1C(=O)c1ccc(Oc2ccccc2)cc1	11	11	-2	3	2	7	x
O=C(COC(=O)/C=C/c1ccc2c(c1)OCO2)NCc1ccccc1	55*	8	-4	2	-1	6	42*
CC(=O)NC(C)(c1ccccc1)c1nc(/C=C/c2ccccc2)cs1 (configuration not stated)	x	-6	x	x	2	x	x
Cc1ccc(N=C2NC(=O)/C(=C/c3cccnc3)S2)cc1C	32*	-1	5	4	3	0	23

Screening data (PubChem BioAssay)
